Assay results reported in PubChem BioAssay AID435003 (Sanford-Burnham Center for Chemical Genomics, 2010).
Hit rate of the full screen: of about 330,000 compounds, about 1,700 (0.52%) were called active. The sample as a whole holds a higher share of actives than the screen did. A number with no mark means an inactive call. No stated cut-off is given here; in the data, active means inhibition above about 50%; inactive means the rest.

Assay: inhibitors of induced NF-kB luciferase reporter, primary screen, TCR NF-kB activation inhibitor project, cell-based, luminescence, uHTS (AID 435003)
Conditions: Jurkat, PMA/ionomycin-induced NF-kB luciferase reporter, at 4 µM, hits give high values

SMILES | inhibition
CC(C)CC[n+]1ccn(C2=C([O-])c3ccccc3C(=O)/C2=N\S(=O)(=O)c2ccccc2)c1 | 6.27%
CCn1c(SCc2ccccc2)nc2cc(OC)c(OC)cc2c1=O | -6.84%
COc1ccc(CNC(=O)C2CCN(S(C)(=O)=O)CC2)cc1 | 11.1%
COc1cc2c(cc1OC)CN(C(=O)c1cc(S(=O)(=O)N3CCCCC3)ccc1Cl)CC2 | 20.2%
Cn1c2c(c(=O)n(C)c1=O)C(c1ccc(O)cc1)Nc1ccccc1O2 (centres undefined) | 3.73%
CCCC(=O)Nc1nc2ccc(NC(=O)c3c(F)c(F)c(OC)c(F)c3F)cc2s1 | 57.8% (active)
CCOC(=O)c1cc(-c2ccc(F)cc2)n(CC(=O)NCc2ccccn2)c1C | -17.7%
Cc1ccc2c(c1)N(CC(=O)NCCCN1CCCCC1)C(=O)c1cccnc1O2 | -8.41%
Cc1ccc(S(=O)(=O)c2nc(-c3cccs3)oc2NCc2cccnc2)cc1 | -3.33%
Nc1nonc1-c1nc2ccccc2n1Cc1ccc(F)cc1 | 1.66%
CSc1nc(N(C)NC(=O)c2cccc(C)c2)c2ccccc2n1 | 57.7% (active)
COc1cccc(-n2c(=S)[nH]c3c(oc4ccccc43)c2=O)c1 | -22.5%
COc1ccc(NC(=O)C(C)N2c3cccc4cccc(c34)S2(=O)=O)c(OC)c1 (centres undefined) | 21.7%
COc1ccc(C(C)=O)cc1CSc1nc2nc(C)cc(C)n2n1 | 5.26%
Cc1ccc(N2CCN(c3ccc([N+](=O)[O-])cn3)CC2)c(C)c1 | 50.7% (active)
O=C(O)c1cc([N+](=O)[O-])c(Nc2cccc3ccccc23)c([N+](=O)[O-])c1 | -10.8%
COc1ccc(/C=N/NC(=O)c2ccncc2)cc1CN1CCCc2ccccc21 | 16.1%
CSc1nc(-c2ccccc2)nc(C(Cl)Cl)n1 | 11%
COc1cccc(Oc2ccc(N)cc2)c1 | 0.758%
Cc1ccc(S(=O)(=O)C2(S(=O)(=O)c3ccc(C)cc3)CCCC2)cc1 | 59.5% (active)

SMILES | inhibition
COC(=O)C1=C(C(=O)OC)[C@@H]2N(C)c3ccccc3[C@@]23C[C@@H](C(=O)OC)N(C(=O)c2ccco2)C3=N1 | 18.3%
COc1ccccc1N1CCN(C(=O)c2cc(=O)c3cc(C)cc(C)c3o2)CC1 | 64.2% (active)
O=C(CS(=O)(=O)Cc1ccccc1)Nc1cccnc1 | 7.62%
Cc1cc(C(=O)NC2CCCc3c2cnn3-c2cccc(C)c2C)c(C)o1 (centres undefined) | 29.7%
Cc1c(C=O)c2ccccc2n1CCOc1ccccc1 | -14.6%
CC(=O)NC(=S)Nc1ccc(NC(=S)NC(=O)c2ccc([N+](=O)[O-])cc2)cc1 | 14.2%
Cc1c(Br)c([N+](=O)[O-])nn1C(C)C(=O)Nc1nccs1 (centres undefined) | 22.7%
COc1ccc(CCNC(=O)c2cnc(Cl)c(Cl)c2)cc1 | -35.5%
Cn1nccc1C(=O)NC1CCCc2c1cnn2-c1ccccc1F (centres undefined) | 62.9% (active)
C/C=C(\C)C(=O)N1CC2(CC(c3cccc(NC(=O)CCCCC)c3)=NO2)C[C@@H]1C(N)=O (some centres undefined) | 2.26%
CCOc1ccc(N/C=C/C(=O)c2ccccc2)cc1 | -132%
COc1ccccc1NC1=NC(c2ccc(Cl)cc2)N=C(N)N1 (centres undefined) | 60.9% (active)
CCCCC(=O)Nc1ccc2c(c1)C(=O)NC2=O | 7.09%
COC(=O)c1ccccc1NC(=O)CN(Cc1ccccc1)S(C)(=O)=O | 0.443%
NS(=O)(=O)c1ccc(N=Cc2ccc(Br)s2)cc1 | 3.07%
COc1ccc(N(CC(=O)Nc2cc(OC)cc(OC)c2)S(=O)(=O)c2c(C)n[nH]c2C)cc1 | -11.8%
CN(Cc1ccccc1)C(=O)CCNC(=O)Cn1cnc2ccccc2c1=O | -2.32%
COC(=O)c1ccc(C2CC(=O)Nc3cc(OC)c(OC)cc32)cc1 (centres undefined) | 8.26%
COc1ccccc1NC(=O)c1cc(Cl)nnc1Cl | -0.0528%
CC(C)n1c(-c2ccncc2)n[nH]c1=S | 11.1%

SMILES | inhibition
O=C(NCCC1CCCCN1S(=O)(=O)c1cccs1)C(=O)Nc1ccc(F)cc1F (centres undefined) | 57.9% (active)
O=C(NCCOc1ccccc1Cl)C(=O)Nc1ccccc1 | -8.66%
NC(N)=N/N=C/c1ccc(OCc2ccc(Cl)cc2Cl)cc1 | 59% (active)
Cn1c(-c2ccc(C(F)(F)F)cc2)cc2onc(-c3ccccc3)c2c1=O | -242%
COc1ccc(C(=O)/C=C/Nc2ccccn2)cc1 | 50.4% (active)
COc1ccc(NCc2nnc(SCc3ccccc3)n2-c2ccc(OC)cc2)cc1 | -6.88%
COCCCNC(=O)CCc1nc2cccnc2n1Cc1ccc(OC)cc1 | 1.81%
CC1=C(C(=O)NC2CC(C)(C)Cc3c2cnn3-c2ccc(C)cc2)OCCO1 (centres undefined) | 4.55%
COc1ccc2[nH]c(C(=O)N/N=C/c3cc(OC)c(OC)c(OC)c3)cc2c1 | 17.7%
Cc1cc(C(=O)OCC(=O)NCc2ccco2)c(C)n1-c1ccccc1 | 54.7% (active)
CCOc1ccc(C2C(C(=O)NC)=C(C)Nc3nc4ccccc4n32)cc1OC (centres undefined) | 6.25%
COc1ccc(NC(=O)c2nc(-n3nc(C)cc3C)ccc2Cl)cc1Cl | -8.27%
Cc1cc(=O)oc2cc(OCCC[n+]3ccccc3)ccc12 | 3.92%
NS(=O)(=O)c1ccc(CCNS(=O)(=O)c2cccc3cccnc23)cc1 | -18.6%
OC(CNCCc1ccc(Cl)cc1Cl)COc1ccccc1 (centres undefined) | 5.89%
Oc1ccc(Br)cc1/C=N/Nc1ccccn1 | 32.4%
CCOc1ccccc1NC(=O)Cn1nnc(C(=O)NCc2cccs2)c1N | 65.8% (active)
COC(=O)C1C(=O)c2c([nH]c(C(=O)OCCSC)c2C)CC1C (centres undefined) | -39.9%
O=C(COC(=O)c1ccc(F)c(S(=O)(=O)N2CCOCC2)c1)NCc1ccc2c(c1)OCO2 | -6.67%
